Screens: PubChem BioAssay, The Scripps Research Institute Molecular Screening Center
Only a selection was taken, and hits are over-represented in it overall.
TTR transcr act – activators of transthyretin transcription. SH-SY5Y TTR promoter Gaussia luciferase, luminescence; 100% = recombinant luciferase protein wells. 1.3% of 92,000 active. activation, % at 16.7 µM;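 active = activation above the mean of all tested compounds plus 3 SD, cut at about 9.5% in these data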;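 also: cells exposed to compounds for one day before reading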
TTR inh HuH7 – decreases TTR transcription in HuH7 cells in activator counter-screen | 4% of 1,100 active | shares compounds with TTR transcr act | HuH7 TTR promoter-Gaussia luciferase reporter, luminescence | AID 1117279 | inhibition, % at 16.7 µM;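 active = average inhibition above the solvent-only control wells' mean plus 3 SD, cut at about 15% in these data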;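 also: inhibitors lower well luminescence so higher value means more inhibition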
TTR up confirm – human TTR transcription activation, confirmation | shares compounds with TTR transcr act | SHSY5Y TTR promoter Gaussia luciferase, luminescence; 100% = purified Lucia enzyme wells, no cells | activation, % at 16.7 µM | 1,100 tested, under 10 active;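 active = mean activation above a set limit taken from the earlier primary screen, cut at about 11% in these data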
Large screens that a line does not name were inactive (follow-up assays come after a bar, where shown).

c1coc(CN2Cc3ccccc3-n3nncc3C2)c1	none
OCCN1C2CCC1CC(O)(c1ccc(F)cc1)C2 (stereo unspecified)	none
COC(=O)C1C(c2ccc(Cl)cc2)CC2CCC1N2C (stereo unspecified)	none
CN1C2CCC1CC(=NO)C2	TTR transcr act 26.5 | TTR inh HuH7 inactive | TTR up confirm inactive
O=C1NC(=O)C(Cc2ccccc2)(Cc2ccccc2)C(=O)N1	none
Cc1cc(O)c2c(c1)C(=O)[C@@]13C(=C2O)C(=O)[C@H]2C(O)[C@@H]1[C@H]1C(O)[C@@H]3C(=O)C3=C(O)c4c(O)cc(C)cc4C(=O)[C@@]312 (stereo partly specified)	none
COc1ccc2c(c1O)C13CCN(C)C(C2)C1CCC(=O)C3 (stereo unspecified)	TTR transcr act 24.4 | TTR inh HuH7 inactive | TTR up confirm inactive
CC1CCCN(C(=O)CN2C3CCC2CC(O)(c2ccc(F)cc2)C3)C1 (stereo unspecified)	none
Nc1ccc(-c2ccc(N)cc2)cc1	none
COC(=O)C1=C(c2ccc(F)cc2OCc2ccccc2)C[C@@H]2CC[C@H]1N2C(=O)NCc1ccccc1	none
c1cnc(OCCN2CC2)cn1	none
CCOC(=O)[C@]12Cc3cc(Cl)ccc3[C@H]1N(C(C)C)C(=O)c1ccccc12	none
COC(=O)C1=C(c2cc3ccccc3s2)C[C@@H]2CC[C@H]1N2C	TTR transcr act 14.3
CCC(=NCCCn1ccnc1)c1c(O)n(-c2ccc(OC)cc2)c(=O)[nH]c1=O	TTR transcr act 16.6 | TTR inh HuH7 inactive | TTR up confirm inactive
C=CC12CN(C)C3C4COC(CC41)C1(C(=O)Nc4ccccc41)C32 (stereo unspecified)	none
Cc1cccc(-n2c(O)c(/C=C/C=Nc3ccccc3)c(=O)[nH]c2=O)c1	none
C=CC1C[N+]2(C)CCC1CC2C(O)c1ccnc2ccccc12 (stereo unspecified)	none
COC(=O)C1=C(c2ccc(OC(F)(F)F)cc2)C[C@@H]2CC[C@H]1N2C(=O)NCCO	none
CCc1ccccc1N1C(=O)CC(=O)NC1=O	TTR transcr act 9.8 | TTR inh HuH7 inactive | TTR up confirm inactive
O=c1[nH]c2ccccc2n1C1CCN(C(c2cc3ccccc3o2)c2nnnn2Cc2ccccc2)CC1 (stereo unspecified)	none
COc1ccc2c3c1OC1[C@H](O)CCC4[C@@H](C2)N(C)CC[C@]314 (stereo partly specified)	none
CCn1c(C)c(C(=O)O)c2cc(OC)ccc21	none
CCOC(=O)[C@]12Cc3cc(OC)ccc3[C@H]1N(C1CCCCC1)C(=O)c1ccccc12	none
c1cc(OCCN2CC2)ccn1	TTR transcr act 10.3 | TTR inh HuH7 inactive | TTR up confirm inactive
CNC(=O)C[C@H]1CC[C@@H]2NC[C@H](O)COC[C@H]2O1	none
O=C(NC1CN2CCC1CC2)c1ccc(Cl)cc1 (stereo unspecified)	none
CCC1C(c2cc(OC)c(OC)c(OC)c2)c2cc3c(cc2OC1N1CCCC1)OCO3 (stereo unspecified)	none
Cc1cccn2c(NCC3CCCO3)c(C(C)C)nc12 (stereo unspecified)	TTR transcr act 27.0 | TTR inh HuH7 inactive | TTR up confirm inactive
COC(=O)C1C(c2ccc(I)cc2)CC2CCC1N2C (stereo unspecified)	none
COc1ccc2c3c1OC1C(=O)CC[C@@]4(O)[C@@H](C2)N(C)CC[C@]314 (stereo partly specified)	none
COC(=O)C1=C(C(=O)OC)C2OC1c1cc3ccccc3cc12	none
C=CCNC(=S)N1Cc2cc(Br)ccc2-n2nncc2C1	none
COC(=O)C1=C(c2ccc(F)cc2OCc2ccccc2)C[C@@H]2CC[C@H]1N2C(=O)NCc1ccco1	TTR transcr act 14.6 | TTR inh HuH7 inactive | TTR up confirm inactive
CC(C)(C)NC(=S)N1Cc2ccccc2-n2nncc2C1	none
CCC(=NCc1cccnc1)c1c(O)n(-c2ccccc2)c(=O)[nH]c1=O	none
C=CCCC(NC(=O)OCc1ccccc1)P(=O)(Oc1ccccc1)Oc1ccccc1 (stereo unspecified)	none
CC(=O)N1Cc2cnnn2-c2ccccc2C1C#N (stereo unspecified)	none
Cc1ccccc1-n1c(O)c(/C=N/c2nccs2)c(=O)[nH]c1=O	none
CC/C(=N\Nc1ccccc1)c1c(O)n(-c2ccc(OC)cc2)c(=O)[nH]c1=O	none
OC1(c2ccc(F)cc2)CC2CCC(C1)N2Cc1nnnn1C1CCCCC1 (stereo unspecified)	TTR transcr act 23.4 | TTR inh HuH7 inactive | TTR up confirm inactive
CC(C)(C)Cc1nnc(NC(=O)COc2ccc(Cl)cc2Cl)o1	none
O=C(Nc1ccc(F)cc1)N1Cc2ccccc2-n2nncc2C1	none
O=C(Cc1ccccc1)OCCN1CCOCC1	none
COC(=O)[C@@]1(O)c2c(oc3cccc(O)c3c2=O)C=C[C@H]1O	none
COC(=O)[C@@H]1N=C(c2ccc(OC)cc2)O[C@]12C(=O)N(C)c1ccc(Cl)cc12	none
COC(=O)C1=C(c2ccc(OC(F)(F)F)cc2)C[C@@H]2CC[C@H]1N2C(=O)NCC1CC1	none
CN1CC[C@]23c4c5ccc(O)c4OC2C(O)C=CC3[C@H]1C5 (stereo partly specified)	none
O=C1NCN(c2ccccc2)C12CCN(C(c1cccc3ccccc13)c1nnnn1-c1ccc3c(c1)OCCO3)CC2 (stereo unspecified)	none
COC(=O)C1=C(c2ccc(F)cc2OCc2ccccc2)C[C@@H]2CC[C@H]1N2C(=O)NCC1CC1	none
COc1ccc2nc3c(C)n(C)ccc-3c2c1	none
CC[C@]12CCN(CC3(O)CC3)[C@H](Cc3ccc(O)cc31)C2(C)C	none
C=CCN1CC[C@]23c4c5ccc(O)c4OC2C(=O)CC[C@@]3(O)[C@H]1C5 (stereo partly specified)	none
Cc1cccc(N=Cc2c(O)n(-c3ccccc3C)c(=O)[nH]c2=O)c1	TTR transcr act 12.7 | TTR inh HuH7 inactive | TTR up confirm inactive
COc1cc(CCN)c(OC)cc1C	none
O=C1NC(=O)C(C2CCCCCC2)C(=O)N1	none
C[C@H]1[C@@H](c2ccccc2)O[C@@H](c2ccccc2Br)N1C	TTR transcr act 10.7 | TTR inh HuH7 inactive | TTR up confirm inactive
COC(=O)C1=C(c2ccc(OC(F)(F)F)cc2)C[C@@H]2CC[C@H]1N2C(=O)NC1CC1	TTR transcr act 10.2 | TTR inh HuH7 inactive | TTR up confirm inactive
CN1CC[C@]23c4c5ccc(OC6OC(C(=O)O)[C@@H](O)C(O)[C@H]6O)c4OC2C(O)C=CC3[C@H]1C5 (stereo partly specified)	none
O=c1[nH]c2ccccc2n1C1CCN(C(CCc2ccccc2)c2nnnn2C2CCCC2)CC1 (stereo unspecified)	none
S=P(c1ccccc1)(c1ccccc1)c1c[n+](Cc2ccccc2)c2ccccn12	none
CC(=O)OC1C=CC2[C@H]3Cc4ccc(O)c5c4[C@@]2(CCN3C)C1O5 (stereo partly specified)	TTR transcr act 16.8 | TTR inh HuH7 inactive | TTR up confirm inactive
O=C1CC(=O)N(c2ccc(Cl)cc2)C(=O)N1	none
COC(=O)C1=C(c2cc3ccccc3s2)C[C@@H]2CC[C@H]1N2C(=O)NC1CC1	none
O=S(=O)(c1ccccc1)N1Cc2ccccc2-n2nncc2C1	none
C=CCN1C[C@H](C)N(C(c2ccc(C(=O)N(CC)CC)cc2)c2cccc(OC)c2)CC1C (stereo partly specified)	none
COC(=O)C1=C(c2ccc3ccccc3c2)C[C@@H]2CC[C@H]1N2C	none
